Among the test systems are DU-145 prostate; K-562 leukemia; MALME-3M melanoma; MDA-MB-231 breast; RXF 393 renal; SF-268 CNS; SF-295 CNS; SF-539 CNS; UACC-257 melanoma; M14 melanoma; HCT-15 colon; HT29 colon; SNB-75 CNS; SNB-19 CNS; U251 CNS; PC-3 prostate; SK-MEL-5 melanoma; UACC-62 melanoma; SK-MEL-28 melanoma; LOX IMVI melanoma.
Assay in all cases: NCI-60 one-dose screen, 48 h (100 = growth as untreated, 0 = no growth, -100 = all killed)
Details in all cases: 10 µM unless noted

About 83,000 compounds went through this panel and 20% of them were active in at least one assay; those are over-represented in the sample as a whole.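 Step 1: grow cells in 96-well plates. Step 2: add test compound at a single concentration. Step 3: incubate 48 h. Step 4: record percent growth.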 Unmarked numbers belong to inactive results. Calls of active or inactive are those of the source. Rule for the calls: active = growth percent below 10; inactive = the rest.

For `CCCc1nc2ccccn2c1Nc1ccc(C(=O)NO)cc1`, the growth in the test on DU-145 prostate is 88.3%; in the test on K-562 leukemia, 89.5%; in the test with MALME-3M melanoma, 86.7%; in the test on MDA-MB-231 breast, 111%; with RXF 393 renal it was 96%; with SF-268 CNS, 94.2%. Moreover, the growth was 93.8% in the test on SF-295 CNS; 99.3% in the test with SF-539 CNS; 76.1% in the test on UACC-257 melanoma; 89.6% with M14 melanoma; 89.8% in the test on HCT-15 colon; 92.7% with HT29 colon. For the same compound, the growth with SNB-75 CNS was 82.2%; in the test on SNB-19 CNS, 85%; in the test on U251 CNS, 95.9%; in the test on PC-3 prostate, 83%; with SK-MEL-5 melanoma, 101%; with UACC-62 melanoma, 82.7%. In the test with SK-MEL-28 melanoma, the growth is 95.7%.

In the case of `C=C1c2c(C)nn(-c3ccc(NC(C)=O)cc3)c2N(C)C23CC1C1(C)c4c(C)nn(-c5ccc(NC(C)=O)cc5)c4N(C)C(C)(CC12)C3` (stereo unspecified), the growth is 46.8% in the test with DU-145 prostate; 14.9% with K-562 leukemia; 71.1% with MALME-3M melanoma; 48.4% in the test with MDA-MB-231 breast; 29.9% in the test on RXF 393 renal; 43.8% with SF-268 CNS. Besides, the growth was 35.6% in the test with SF-295 CNS; 63.1% in the test on SF-539 CNS; 38.4% in the test on UACC-257 melanoma; 19.6% in the test with M14 melanoma; 11% with HCT-15 colon; 31.1% in the test with HT29 colon. Moreover, the growth in the test with SNB-75 CNS is 99%; with SNB-19 CNS, 43.6%; in the test on U251 CNS it was 33.3%; in the test with PC-3 prostate it was 22.7%; with SK-MEL-5 melanoma, 19.1%; in the test on UACC-62 melanoma, 37%. Further, in the test with SK-MEL-28 melanoma, the growth was 46.9%.

As to `CC(C)N(CCOC(=O)Nc1ccccc1Cl)C(C)C`, the growth with DU-145 prostate was 105%; in the test on K-562 leukemia, 104%; in the test with MALME-3M melanoma, 104%; in the test on MDA-MB-231 breast, 106%; with RXF 393 renal, 108%; in the test on SF-268 CNS, 101%. Also, the growth with SF-295 CNS was 104%; in the test with SF-539 CNS it was 104%; in the test on UACC-257 melanoma, 99.1%; in the test on M14 melanoma it was 99.5%; with HCT-15 colon, 108%; in the test on HT29 colon it was 97.1%. In addition, the growth in the test on SNB-75 CNS is 107%; in the test on SNB-19 CNS, 98.6%; in the test on U251 CNS it was 98.8%; in the test with PC-3 prostate it was 74%; in the test on SK-MEL-5 melanoma, 97.5%; with UACC-62 melanoma, 96.4%. The growth in the test with SK-MEL-28 melanoma is 110%.

Take `COc1ccc(/C=N/NC(=O)Cn2c(-c3ccc(S(C)(=O)=O)cc3)nc3cc(Cl)ccc32)cc1`: the growth in the test on DU-145 prostate was 14.2%; in the test on K-562 leukemia, 6.93% (active); in the test on MALME-3M melanoma, 65.8%; in the test on MDA-MB-231 breast, 12.9%; in the test with RXF 393 renal, 14.9%; in the test with SF-268 CNS, 45.2%. Also, the growth in the test on SF-295 CNS was 13.4%; in the test with SF-539 CNS, -14.1% (active); in the test on UACC-257 melanoma, 64.4%; with M14 melanoma, 13.5%; in the test on HCT-15 colon, 17.5%; with HT29 colon it was 3.57% (active). Further, the growth with SNB-75 CNS is 26.5%; in the test on SNB-19 CNS it was 21.6%; with U251 CNS it was 10.4%; in the test on PC-3 prostate it was 18.4%; in the test with SK-MEL-5 melanoma it was 12.7%; in the test on LOX IMVI melanoma, 30.8%. The growth in the test with SK-MEL-28 melanoma is 52.7%.

In the case of `COc1ccc(C2CC(c3cnccn3)=NN2)cc1OC` (stereo unspecified), the growth in the test with DU-145 prostate was 104%; in the test with K-562 leukemia, 60.9%; with MALME-3M melanoma it was 95.4%; in the test with MDA-MB-231 breast, 106%; in the test with RXF 393 renal, 100%; in the test with SF-268 CNS it was 103%. For the same compound, the growth with SF-295 CNS was 104%; in the test with SF-539 CNS it was 111%; with UACC-257 melanoma, 106%; in the test on M14 melanoma, 89.5%; in the test on HCT-15 colon, 107%; in the test with SNB-75 CNS it was 118%. Moreover, the growth was 103% in the test on SNB-19 CNS; 96.7% with U251 CNS; 92% in the test on PC-3 prostate; 100% in the test with SK-MEL-5 melanoma; 103% with UACC-62 melanoma; 104% in the test on LOX IMVI melanoma. In addition, the growth with SK-MEL-28 melanoma is 121%.

For `CN1C(=O)CCC(N2C(=O)c3cccc(NCCOCCOCCNC(=O)c4cc5c(o4)C(=O)c4ccccc4C5=O)c3C2=O)C1=O` (stereo unspecified), the growth is -95.3% (active) in the test with DU-145 prostate; 10.5% with K-562 leukemia; -97.4% (active) in the test with MALME-3M melanoma; -3.68% (active) with MDA-MB-231 breast; -34.6% (active) in the test with RXF 393 renal; -0.714% (active) in the test with SF-268 CNS. Moreover, the growth in the test with SF-295 CNS was -88.1% (active); in the test on SF-539 CNS, -80.4% (active); in the test on UACC-257 melanoma it was -85.1% (active); in the test with M14 melanoma, -67.2% (active); in the test on HCT-15 colon it was -79% (active); in the test with HT29 colon it was 0.328% (active). Besides, the growth was -98.2% (active) with SNB-75 CNS; 1.34% (active) in the test on SNB-19 CNS; -5.25% (active) with U251 CNS; 7.64% (active) in the test with PC-3 prostate; -97% (active) with SK-MEL-5 melanoma; -53.6% (active) in the test with LOX IMVI melanoma. In the test with SK-MEL-28 melanoma, the growth is -19.9% (active).

As for `N#Cc1c(NC(=O)c2ccccc2I)sc2c1CCCC2`, the growth is 62.9% in the test with DU-145 prostate; 14.8% in the test on K-562 leukemia; 60.9% in the test with MALME-3M melanoma; 54.7% in the test with MDA-MB-231 breast; -10.4% (active) with RXF 393 renal; 58.1% with SF-268 CNS. In addition, the growth with SF-295 CNS is 21.1%; with SF-539 CNS it was 22.9%; with UACC-257 melanoma it was 60.7%; in the test on M14 melanoma, 16.3%; with HCT-15 colon it was 21.5%; in the test with HT29 colon, 17.4%. Further, the growth in the test on SNB-75 CNS was 16.7%; in the test on SNB-19 CNS, 39.2%; in the test on U251 CNS, 29.7%; in the test with PC-3 prostate it was 47.1%; with SK-MEL-5 melanoma, 19.2%; in the test on SK-MEL-28 melanoma, 64.1%.

With `COc1ccc(-n2ncn(CCCCCCn3cnn(-c4ccc(OC)cc4)c3=O)c2=O)cc1`, the growth with DU-145 prostate is 101%; in the test with K-562 leukemia, 72.7%; in the test with MALME-3M melanoma it was 95.7%; in the test with MDA-MB-231 breast it was 87.4%; in the test with RXF 393 renal, 98.2%; in the test with SF-268 CNS, 91.4%. Also, the growth in the test with SF-295 CNS was 93.6%; with SF-539 CNS, 91.7%; in the test on UACC-257 melanoma, 101%; in the test with M14 melanoma, 97.5%; with HCT-15 colon, 95.3%; in the test on HT29 colon, 101%. For the same compound, the growth in the test with SNB-75 CNS was 79.8%; in the test with SNB-19 CNS, 90.3%; with U251 CNS, 94.3%; with PC-3 prostate it was 84.8%; in the test with SK-MEL-5 melanoma, 95.2%; in the test on UACC-62 melanoma, 76.5%. Also, in the test with SK-MEL-28 melanoma, the growth was 98%.

The values are drawn from PubChem BioAssay (NCI).
